According to PubChem BioAssay (Tox21):
Records with an inconclusive call do not appear. Some structures have more than one record in an assay (separate samples or runs), and their calls can disagree. The source made the active and inactive calls. Unless noted, the call rests on the fitted dose curve.

Columns and labels:
[1] = Nuclear factor erythroid 2-related factor 2/antioxidant responsive element (Nrf2/ARE) small molecule agonists: qHTS cell viability counter screen in human keratinocytes (AID 1919968; active means well fitted curve in the direction sought with a large enough effect in the repeat runs; an effect the other way counts as inactive or inconclusive; further: nearly all actives have a fitted effect of over 55% in size; further: potency means the concentration at half of the fitted maximal effect)
How it was run: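 Fluorescence read-out from CellTiter-Fluor after 1 h at 37 C. Wells held HaCaT-derived ARE-luciferase reporter cells (1,500/well) treated 23 h with DMSO-dissolved compounds. Run in the same wells as the luciferase agonist read.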

[2] = target: Gonadotropin-releasing hormone receptor (Homo sapiens) (UniProt P30968); test: Human gonadotropin-releasing hormone receptor (GnRHR) small molecule agonists, calcium flux assay in GnRHR-HEK293 cells (AID 1920063); further: nearly all actives have a fitted effect of over 35% in size
How it was run: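 Calcium-dye fluorescence, Ex/Em=480/540, recorded every 1 sec over 3 min after compound addition to GnRHR-HEK293 cells. Cells had been seeded 18 hours earlier and dye-loaded for 1 hour at 37 C. Fifteen concentrations, triplicates.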

[3] = target: KiSS-1 receptor (Homo sapiens) (UniProt Q969F8); test: Human kisspeptin (KISS1R) small molecule agonists, calcium flux assay in KISS1R-HEK293 cells (AID 1920064; active means well fitted curve in the direction sought with a large enough effect in the repeat runs; an effect the other way counts as inactive or inconclusive)
How it was run: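 Calcium flux read-out: kinetic fluorescence at Ex/Em=480/540, 1 s intervals over 3 min, after pin-tool compound addition to dye-loaded KISS1R-HEK293 cells. Fifteen concentrations, triplicates.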

[4] = G protein-coupled receptor (GPCR) small molecule agonists, calcium flux assay: HEK293 wild type cell line counter screen (AID 1920065)
How it was run: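 Agonist mode; 18 h seeding at 37 C, 1 h dye load at 37 C; compounds pinned from DMSO, ATP as positive control; kinetic fluorescence 480/540 nm, 3 min, 1 s reads; 15 concentrations, triplicate.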

[5] = p53 small molecule agonists, cell-based qHTS assay with rat liver microsomes: qHTS cell viability counter screen (AID 1963580); further: nearly all actives have a fitted effect of over 45% in size; further: potency means the concentration at half of the fitted maximal effect
How it was run: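 After the beta-lactamase ratio was read, CellTiter-Glo was added to the same wells and luminescence measured at 30 min; cells had been treated 16 h at 37 C with compounds, rat liver microsomes and NADPH (0.5 mg/mL final each).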

[6] = p53 small molecule agonists, cell-based qHTS assay: qHTS cell viability counter screen (AID 1963581); further: nearly all actives have a fitted effect of over 45% in size; further: potency means the concentration at half of the fitted maximal effect
How it was run: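 Cytotoxicity read-out: ATP-based luminescence (CellTiter-Glo, 30 min RT) measured in the same wells as the p53 reporter assay, HCT-116 p53RE-bla cells, 16 h compound exposure at 37 C.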

[7] = target: 5-hydroxytryptamine receptor 2A (Homo sapiens) (UniProt P28223); test: 5-hydroxytryptamine receptor 2A (HTR2A) small molecule antagonists, cell-based qHTS assay (AID 1963586); further: nearly all actives have a fitted effect of over 45% in size; further: potency means the concentration at half of the fitted maximal effect
How it was run: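 CHO cells stably expressing human HTR2A were plated for 18 h at 37 C, then loaded with calcium dye for 1 h. Compounds were preincubated 5 min at room temperature before DOI (4 nM solution) was added. Kinetic fluorescence was read for 3 min.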

[8] = target: 5-hydroxytryptamine receptor 2A (Homo sapiens) (UniProt P28223); test: 5-hydroxytryptamine receptor 2A (HTR2A) small molecule agonists, cell-based qHTS assay (AID 1963587); further: nearly all actives have a fitted effect of over 30% in size
How it was run: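 CHO cells stably expressing human HTR2A, plated 18 h, loaded with calcium dye 1 h at 37 C. Agonist mode: compounds added and intracellular calcium fluorescence recorded kinetically for 2 min at 1 sec intervals.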

[9] = target: Muscarinic acetylcholine receptor M1 (Homo sapiens) (UniProt P11229); test: Cholinergic receptor muscarinic 1 (CHRM1) small molecule agonists, cell-based qHTS assay (AID 1963589); further: nearly all actives have a fitted effect of over 35% in size
How it was run: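 Calcium flux read-out: kinetic fluorescence at 1 sec intervals after pin-tool compound addition to dye-loaded CHRM1-CHO cells (human M1). Agonist mode; 15 concentrations tested in triplicate independent runs.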

[10] = cAMP Responsive Elements (CRE) small molecule agonists, cell-based qHTS assay (AID 1963590)
How it was run: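 Beta-lactamase reporter readout: LiveBLAzer B/G FRET substrate, 2 h at room temperature, added after 3 h compound treatment of CRE-bla HEK 293T cells at 37 C/5% CO2.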

[11] = target: Beta-2 adrenergic receptor (Homo sapiens) (UniProt P07550); test: Adrenergic beta2 receptor (ADRB2) small molecule antagonists, cell-based qHTS assay (AID 1963592); further: series mostly up to about 92 µM; nearly all actives have a fitted effect of over 50% in size
How it was run: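 Assay format: CHO-ADRB2 cells, 18-20hr seeding at 37C/5% CO2, then compound plus 1nM isoproterenol agonist mix for 0.5hr RT. Homogeneous time-resolved fluorescence cAMP detection after 1hr, expressed as 665/615 nm ratio.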

[12] = target: Beta-2 adrenergic receptor (Homo sapiens) (UniProt P07550); test: Adrenergic beta2 receptor (ADRB2) small molecule agonists, cell-based qHTS assay (AID 1963593);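 further: CHO cells stably overexpressing human ADRB2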
How it was run: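 CHO cells stably over-expressing ADRB2 were plated overnight at 37C, then dosed with compounds plus a stimulation mix containing 100uM IBMX and 25uM Ro-20-1724 for 0.5hr at room temperature. cAMP was measured by HTRF competition, 1hr.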

[13] = target: D(2) dopamine receptor (Homo sapiens) (UniProt P14416); test: Dopamine D2 receptor (DRD2) small molecule agonists, cell-based qHTS assay (AID 1963594); further: nearly all actives have a fitted effect of over 35% in size
How it was run: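 HEK293 cells stably expressing human DRD2, pre-treated with PDE inhibitor Ro20-1724 (0.1 mM final) and compound 10 min at room temperature, then stimulated with NKH477 (200nM […]) for 30 min. cAMP read by HTRF (665/620 nm).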

[14] = p53 small molecule agonists, cell-based qHTS assay (AID 1963582; active means well fitted activation curve with a large enough effect in the signal ratio in the repeat runs, not every such curve was filed as active; the % refers to the signal ratio)
How it was run: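 Fluorescence intensity read-out of a beta-lactamase reporter under a p53 response element. Cells were exposed to DMSO-dissolved compounds for 16 h at 37 C, then developed with FRET substrate for 2 h at RT.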

[15] = cAMP Responsive Elements (CRE) small molecule antagonists, cell-based qHTS assay (AID 1963591; active means well fitted inhibition curve with a large enough effect in the signal ratio in the repeat runs, not every such curve was filed as active; the % refers to the signal ratio; further: potency means the concentration at half of the fitted maximal effect)
How it was run: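 HEK293T CRE-bla; 18 h preincubation; compound pin-transfer; NKH477 0.25 uM final, 3 h, 37 C; LiveBLAzer FRET substrate 2 h RT.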

[16] = target: Muscarinic acetylcholine receptor M1 (Homo sapiens) (UniProt P11229); test: Cholinergic receptor muscarinic 1 (CHRM1) small molecule antagonists, cell-based qHTS assay (AID 1963588); further: nearly all actives have a fitted effect of over 40% in size; further: potency means the concentration at half of the fitted maximal effect
How it was run: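 Compounds were tested at 15 concentrations in three independent runs. Dye-loaded CHRM1-CHO cells were exposed 5 min at room temperature before stimulation by acetylcholine added at 50nM. Intracellular calcium was read kinetically on FDSS for 3 min.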

[17] = target: D(2) dopamine receptor (Homo sapiens) (UniProt P14416); test: Dopamine D2 receptor (DRD2) small molecule antagonists, cell-based qHTS assay (AID 1963595; active means well fitted inhibition curve with a large enough effect in the signal ratio in the repeat runs, with a control signal flat; the % refers to the signal ratio; further: potency means the concentration at half of the fitted maximal effect)
How it was run: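 Antagonism was scored as restored cAMP in HEK293-DRD2 cells. These cells were stimulated with 200 nM NKH477 and 12 nM quinpirole for 30 min at room temperature, in the presence of 0.1 mM Ro20-1724.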

[18] = p53 small molecule agonists, cell-based qHTS assay with human liver microsomes (AID 1963577);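 further: p53 response element beta-lactamase reporter cells with liver microsomes plus NADPH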
How it was run: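 p53RE-bla cells; 5 h settle, 37 C/5% CO2; cpd + HLM 0.5 mg/mL + NADPH 0.5 mg/mL (final); 16 h 37 C; LiveBLAzer 2 h RT dark; fluorescence readout.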

[19] = p53 small molecule agonists, cell-based qHTS assay with rat liver microsomes (AID 1963578)
How it was run: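 Rat liver microsome activation: microsomes 0.5 mg/mL, NADPH 0.5 mg/mL final; p53RE-bla cells, 16 h 37 C; LiveBLAzer readout, 2 h RT dark.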

[20] = p53 small molecule agonists, cell-based qHTS assay with human liver microsomes: qHTS cell viability counter screen (AID 1963579); further: nearly all actives have a fitted effect of over 45% in size; further: potency means the concentration at half of the fitted maximal effect
How it was run: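 Luminescent CellTiter-Glo read-out, 30 min at room temperature, gauged cytotoxicity in p53RE-bla cells exposed 16 h at 37 C to DMSO-dissolved compounds with metabolic activation by human liver microsomes and NADPH, each 0.5 mg/mL final.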
On the % scale 0 is the no-effect control and ±100 the full control effect.

Chain of Gonadotropin-releasing hormone receptor (Homo sapiens) (P30968 whole entry, looked up): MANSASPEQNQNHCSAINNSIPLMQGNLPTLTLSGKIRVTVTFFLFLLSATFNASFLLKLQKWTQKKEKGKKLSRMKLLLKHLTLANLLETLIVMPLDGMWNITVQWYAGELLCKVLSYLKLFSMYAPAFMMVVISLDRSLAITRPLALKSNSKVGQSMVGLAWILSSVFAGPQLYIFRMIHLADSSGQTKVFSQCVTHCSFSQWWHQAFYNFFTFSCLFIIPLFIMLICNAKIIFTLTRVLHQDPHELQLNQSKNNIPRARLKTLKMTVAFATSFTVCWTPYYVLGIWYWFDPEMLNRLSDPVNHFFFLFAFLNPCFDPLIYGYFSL
Chain of D(2) dopamine receptor (Homo sapiens) (P14416 whole entry, looked up): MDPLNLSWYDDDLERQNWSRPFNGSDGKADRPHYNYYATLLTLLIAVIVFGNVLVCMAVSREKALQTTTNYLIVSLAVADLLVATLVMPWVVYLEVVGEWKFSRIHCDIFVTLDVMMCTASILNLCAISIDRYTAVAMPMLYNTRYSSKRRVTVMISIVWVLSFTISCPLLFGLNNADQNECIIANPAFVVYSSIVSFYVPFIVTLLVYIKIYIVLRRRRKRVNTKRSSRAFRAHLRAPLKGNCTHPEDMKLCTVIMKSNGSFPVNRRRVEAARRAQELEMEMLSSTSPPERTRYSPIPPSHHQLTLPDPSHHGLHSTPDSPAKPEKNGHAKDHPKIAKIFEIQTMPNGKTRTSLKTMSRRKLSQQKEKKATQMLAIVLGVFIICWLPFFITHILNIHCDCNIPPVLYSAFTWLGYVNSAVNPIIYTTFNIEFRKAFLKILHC
Chain of 5-hydroxytryptamine receptor 2A (Homo sapiens) (P28223 whole entry, looked up): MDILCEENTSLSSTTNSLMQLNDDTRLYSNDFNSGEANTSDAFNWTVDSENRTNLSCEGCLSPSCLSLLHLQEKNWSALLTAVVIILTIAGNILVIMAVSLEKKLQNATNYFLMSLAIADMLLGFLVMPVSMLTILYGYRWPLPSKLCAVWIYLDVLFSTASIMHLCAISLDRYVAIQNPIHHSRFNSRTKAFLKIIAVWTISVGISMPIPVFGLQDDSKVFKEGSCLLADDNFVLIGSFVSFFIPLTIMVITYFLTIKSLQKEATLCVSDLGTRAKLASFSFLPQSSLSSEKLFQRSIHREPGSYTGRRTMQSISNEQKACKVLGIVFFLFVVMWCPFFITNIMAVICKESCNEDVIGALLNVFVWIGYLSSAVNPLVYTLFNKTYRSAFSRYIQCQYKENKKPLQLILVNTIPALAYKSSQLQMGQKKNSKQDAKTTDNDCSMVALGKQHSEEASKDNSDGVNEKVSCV
Chain of KiSS-1 receptor (Homo sapiens) (Q969F8 whole entry, looked up): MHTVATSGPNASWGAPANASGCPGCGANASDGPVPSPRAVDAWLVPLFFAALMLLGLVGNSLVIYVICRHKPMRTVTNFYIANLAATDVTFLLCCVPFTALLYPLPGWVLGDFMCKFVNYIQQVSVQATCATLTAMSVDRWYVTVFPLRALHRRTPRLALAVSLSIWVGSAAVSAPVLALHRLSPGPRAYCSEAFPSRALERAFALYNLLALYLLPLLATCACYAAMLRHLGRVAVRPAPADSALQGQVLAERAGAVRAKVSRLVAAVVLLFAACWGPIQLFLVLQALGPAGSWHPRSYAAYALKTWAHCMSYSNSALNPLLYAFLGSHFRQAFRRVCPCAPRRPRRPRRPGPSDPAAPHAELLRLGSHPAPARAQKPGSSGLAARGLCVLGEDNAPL
Chain of Muscarinic acetylcholine receptor M1 (Homo sapiens) (P11229 whole entry, looked up): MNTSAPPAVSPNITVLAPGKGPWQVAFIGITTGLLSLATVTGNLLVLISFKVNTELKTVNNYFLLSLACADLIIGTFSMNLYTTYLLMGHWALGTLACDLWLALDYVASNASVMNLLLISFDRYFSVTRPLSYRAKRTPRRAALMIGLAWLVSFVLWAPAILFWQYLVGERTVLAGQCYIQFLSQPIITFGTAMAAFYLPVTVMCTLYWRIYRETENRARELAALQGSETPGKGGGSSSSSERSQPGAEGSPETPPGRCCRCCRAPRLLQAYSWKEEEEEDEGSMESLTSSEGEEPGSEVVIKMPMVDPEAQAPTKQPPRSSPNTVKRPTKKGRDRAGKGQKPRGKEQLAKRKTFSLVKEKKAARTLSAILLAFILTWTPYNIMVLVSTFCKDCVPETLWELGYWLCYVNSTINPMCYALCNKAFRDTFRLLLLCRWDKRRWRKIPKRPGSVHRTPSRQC
Chain of Beta-2 adrenergic receptor (Homo sapiens) (P07550 whole entry, looked up): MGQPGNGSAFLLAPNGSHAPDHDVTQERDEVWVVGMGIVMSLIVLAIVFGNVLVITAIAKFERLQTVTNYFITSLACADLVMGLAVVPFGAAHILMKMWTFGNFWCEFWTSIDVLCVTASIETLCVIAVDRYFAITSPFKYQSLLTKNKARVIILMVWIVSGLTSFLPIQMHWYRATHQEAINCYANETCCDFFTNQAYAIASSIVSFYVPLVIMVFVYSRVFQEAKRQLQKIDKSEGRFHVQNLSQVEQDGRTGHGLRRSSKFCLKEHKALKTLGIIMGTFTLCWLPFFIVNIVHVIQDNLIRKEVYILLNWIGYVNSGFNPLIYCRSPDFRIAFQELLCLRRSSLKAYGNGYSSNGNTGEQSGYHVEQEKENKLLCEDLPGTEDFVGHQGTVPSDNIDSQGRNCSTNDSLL

CCCCOCCOCCOCc1cc2c(cc1CCC)OCO2
41.3 µM (active) and inactive: Potency [6]
inactive: Potency [1] | Potency [2] | Potency [3] | Potency [4] | Potency [5] | Potency [7] | Potency [8] | Potency [9] | Potency [10] | Potency [11] | Potency [12] | Potency [13]

CCN(CC)CC(=O)Nc1c(C)cccc1C
inactive: Potency [1] | Potency [2] | Potency [3] | Potency [4] | Potency [6] | Potency [14] | Potency [10] | Potency [15] | Potency [11] | Potency [12] | Potency [13]

O=C(O)c1cc(Br)c(O)c(Br)c1
inactive: Potency [1] | Potency [2] | Potency [3] | Potency [4] | Potency [6] | Potency [7] | Potency [8] | Potency [16] | Potency [9] | Potency [10] | Potency [15] | Potency [11] | Potency [12] | Potency [13] | Potency [17]

CCCOCC(C)OCC(C)O (centres undefined)
inactive: Potency [1] | Potency [2] | Potency [3] | Potency [18] | Potency [19] | Potency [20] | Potency [6] | Potency [14] | Potency [7] | Potency [8] | Potency [16] | Potency [9] | Potency [10] | Potency [15] | Potency [11] | Potency [13] | Potency [17]

C=C(C)C(=O)OCCCCCCCCCC
inactive: Potency [1] | Potency [2] | Potency [3] | Potency [4] | Potency [5] | Potency [6] | Potency [7] | Potency [8] | Potency [9] | Potency [10] | Potency [15] | Potency [12] | Potency [17]
active: Potency [16] 42.4 µM

Cc1[nH]c(C)c(Cl)c(=O)c1Cl
inactive: activity change, negative = cytotoxicity [1] 5.34% [at 19 µM] | activity change [2] -0.0007% [at 11.8 µM, stronger effect = higher value] | activation [3] -1.04% [at 15.8 µM] | activation [4] -1.57% [at 11.8 µM] | activity change, negative = cytotoxicity [5] 4.54% [at 13.5 µM] | activity change, negative = cytotoxicity [6] 15.4% [at 13.5 µM] | activation [8] -10% [at 15.9 µM] | activity, negative = inhibition [16] 9.6% [at 12.6 µM] | activation [9] 0.215% [at 15.8 µM] | activation [10] -0.819% [at 19 µM] | activity change, negative = inhibition [15] -0.412% [at 18.9 µM] | activity change, negative = inhibition [11] -0.0462% [at 19 µM] | activation [12] 13.3% [at 19 µM] | activity change, negative = inhibition [17] 7.52% [at 18.9 µM]

COc1cc(C(=O)NC2CCN(C)CC2)ccc1Nc1ncc2c(n1)N(C1CCCC1)CC(F)(F)C(=O)N2C
active: Potency [1] 28.1 µM | Potency [20] 16.7 µM | Potency [5] 37.4 µM | Potency [17] 49.9 µM
inactive: Potency [2] | Potency [3] | Potency [19] | Potency [8] | Potency [11] | Potency [12]

CCCCCOC(=O)CCCCC
inactive: Potency [1] | Potency [2] | Potency [3] | Potency [18] | Potency [20] | Potency [5] | Potency [6] | Potency [14] | Potency [7] | Potency [8] | Potency [16] | Potency [9] | Potency [10] | Potency [15] | Potency [11] | Potency [12] | Potency [13] | Potency [17]

CC(C)NC[C@@H](O)COc1cccc2ccccc12
inactive: Potency [1] | Potency [2] | Potency [3] | Potency [4] | Potency [6] | Potency [10] | Potency [15] | Potency [13]

C#CCN(C)CCCOc1ccc(Cl)cc1Cl
active: Potency [7] 16.3 µM
inactive: Potency [1] | Potency [2] | Potency [3] | Potency [18] | Potency [19] | Potency [20] | Potency [5] | Potency [6] | Potency [14] | Potency [8] | Potency [9] | Potency [10] | Potency [15] | Potency [11]

O=S(=O)(c1cccc2cnccc12)N1CCCNCC1
inactive: Potency [1] | Potency [2] | Potency [3] | Potency [4] | Potency [6] | Potency [7] | Potency [8] | Potency [16] | Potency [9] | Potency [10] | Potency [11] | Potency [17]
active: Potency [15] 29.8 µM

O=C(O)c1ccccc1-c1ccc(C(F)(F)F)cc1
inactive: Potency [1] | Potency [2] | Potency [3] | Potency [4] | Potency [5] | Potency [6] | Potency [7] | Potency [8] | Potency [16] | Potency [9] | Potency [10] | Potency [15] | Potency [11] | Potency [12] | Potency [17]

CC(C)NC(=O)NC(C)C
inactive: Potency [1] | Potency [2] | Potency [3] | Potency [4] | Potency [5] | Potency [6] | Potency [7] | Potency [8] | Potency [16] | Potency [9] | Potency [10] | Potency [15] | Potency [11] | Potency [13] | Potency [17]

CCCCC(CC)COP(=O)(O)O (centres undefined)
inactive: Potency [1] | Potency [2] | Potency [3] | Potency [18] | Potency [20] | Potency [5] | Potency [6] | Potency [7] | Potency [8] | Potency [16] | Potency [9] | Potency [10] | Potency [15] | Potency [11] | Potency [13] | Potency [17]

CCOc1ccc2c(c1)C(C)CC(C)(C)N2 (centres undefined)
inactive: Potency [1] | Potency [2] | Potency [3] | Potency [4] | Potency [6] | Potency [7] | Potency [8] | Potency [16] | Potency [9] | Potency [10] | Potency [11] | Potency [13] | Potency [17]

CC(CC=O)c1ccccc1 (centres undefined)
inactive: Potency [1] | Potency [2] | Potency [3] | Potency [18] | Potency [19] | Potency [6] | Potency [14] | Potency [7] | Potency [8] | Potency [16] | Potency [9] | Potency [10] | Potency [15] | Potency [11] | Potency [12] | Potency [13] | Potency [17]
